Sampled rows, rich in hits. Any-hit rate of the full collection: about 4.2%.
Sfp PPTase inh: Sfp phosphopantetheinyl transferase inhibition; Q9F4F7; Biochemical Sfp PPTase activity, qHTS; Potency, µM, without a hit: largest response in the series, negative = inhibition, most hits filed as inhibitors; actives 3.5% (n = 310,000); AID 1490;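 also: the enzyme is Sfp with the accession as filed and its product quenches rhodamine fluorescence; 0% = enzyme reaction without inhibitor and -100% = no enzyme wells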
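With Hepes-Na pH 7.6 buffer containing 10 mM MgCl2, Sfp (15 nM) modified BHQ-2-YbbR (12.5 uM) using rhodamine-CoA (5 uM). Two reads 30 minutes apart at 525/598 nm yielded each well's rate.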
VDR inh: inhibitors of human vitamin D receptor | P11473 | VDR-SRC2-3 peptide fluorescence polarization, 2 h | Potency, µM, for inactives: max response, negative = inhibition, hits mostly inhibitors | actives 0.93% (n = 400,000)
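Inhibition of the VDR/SRC2-3 peptide interaction is quantified by fluorescence polarization. Compounds (23 nl, pintool) incubate with the reagents for 2 hours at ambient room temperature.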
ALOX12 inh: blocks human arachidonate 12S-lipoxygenase. Potency, µM (titrated, usually from 108 µM), without a hit: at the top dose activity change, negative = inhibition, most hits filed as inhibitors. purified 12hLO, xylenol orange hydroperoxide absorbance. actives 1.1% (n = 580,000). P18054. AID 1671190
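Purified human 12hLO (150 nM final) in 25 mM Hepes, 0.01% Triton X-100, pH 7.0 was preincubated 15 min at room temperature with compound. Then 40 uM arachidonic acid was added, 30 min. Hydroperoxide was read by Fe-XO absorbance ratio 573/405 nm.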
PLK1 PBD block: blocks phosphopeptide binding to human PLK1 polo-box domain; P53350; Potency, µM, without a hit: max response, negative = inhibition, usual class: inhibitors; actives 2.8% (n = 360,000); Plk1 PBD binding of FITC phosphopeptide, fluorescence polarization; also: series mostly up to about 57 µM; nearly all actives have a fitted effect of over 65% in size
Target sequence (P53350 whole entry, looked up, the tested form may be a part): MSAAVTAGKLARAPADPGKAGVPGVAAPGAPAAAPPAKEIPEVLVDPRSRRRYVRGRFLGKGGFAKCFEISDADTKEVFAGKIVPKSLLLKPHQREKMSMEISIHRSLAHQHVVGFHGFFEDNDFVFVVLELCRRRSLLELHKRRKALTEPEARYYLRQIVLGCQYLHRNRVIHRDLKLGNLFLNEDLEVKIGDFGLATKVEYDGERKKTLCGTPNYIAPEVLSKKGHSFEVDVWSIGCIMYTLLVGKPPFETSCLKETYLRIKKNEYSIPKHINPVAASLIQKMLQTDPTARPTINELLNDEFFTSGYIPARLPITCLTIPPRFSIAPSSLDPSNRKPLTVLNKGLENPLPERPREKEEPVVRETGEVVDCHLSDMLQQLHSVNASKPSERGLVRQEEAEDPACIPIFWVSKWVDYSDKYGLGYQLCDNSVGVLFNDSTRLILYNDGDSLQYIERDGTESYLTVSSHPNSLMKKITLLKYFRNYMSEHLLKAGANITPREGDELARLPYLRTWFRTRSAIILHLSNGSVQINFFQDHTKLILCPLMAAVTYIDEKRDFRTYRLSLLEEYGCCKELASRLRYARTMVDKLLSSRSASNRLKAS
An asterisk follows results filed as active; ? = inconclusive; . = no result shown; [ ] = another dose, or the depositor's remark. Calls follow the shape of the dose curve; as a rule, active = well fitted curve in the direction sought with a large enough effect; inconclusive = small, poorly fitted or top-dose-only effect, or another doubt; inactive = no such curve, though single readings can be large; an effect the other way counts as inactive or inconclusive. Unless noted, % is scaled to controls: 0 for no effect and ±100 for the full control effect; potency is read from the fitted curve at half-maximal effect.

SMILES	Sfp PPTase inh	VDR inh	ALOX12 inh	PLK1 PBD block
Cc1ccc(CN(Cc2ccccc2)C(=S)NCC(=O)NCc2cccnc2)o1	25.1µM*	-14.1%	?	?
Cc1c(-c2ccccc2)nc(N)c(C#N)c1-c1ccco1	14.1µM*	5.0%	?	-5.7%
CCC(C)NC(=O)c1cc(-c2ccc(C)s2)nc2ccccc12 (stereo not given)	.	.	5.0%	.
Cn1cccc1C(=O)NCCc1c[nH]c2ccccc12	.	.	-13.3%	.
O=C(CSc1nnc(-c2ccncc2)n1Cc1ccco1)c1ccc(Cl)cc1	22.4µM*	?	275.1%	-22.4%
CC1(CC(=O)N/N=C/c2cc([N+](=O)[O-])c(O)cc2O)OCCO1	6.0%	?	-24.3%	9.47µM*
CN1c2ccsc2C(O)=C(C(=S)Nc2ccccc2)S1(=O)=O	56.2µM*	?	-3.3%	21.2µM*
CCN(CC)c1ccc(CNC(=O)C/C(C)=N/NC(=O)COc2ccc(C)cc2Br)cc1	-3.3%	-15.6%	-3.8%	-21.3%
O=C1CC(c2ccc(Cl)cc2)CC(=O)C1CS(=O)(=O)c1ccccc1 (stereo not given)	-94.3%	?	35.5µM*	26.7µM*
NS(=O)(=O)c1ccc(NC(=S)Nc2ccc(S(=O)(=O)N3CCCC3)cc2)cc1	50.1µM*	10.5%	4.6%	?
COc1ccc(CNc2ncncc2-c2ccccc2Cl)c(OC)c1	?	-21.0%	38.9%	.
O=C(COc1ccccc1)N1CCNC1=O	22.4%	31.1%	-24.9%	-4.7%
Cc1ccsc1C1C=C(c2cccc(Br)c2)Nc2ncnn21 (stereo not given)	44.7µM*	-5.1%	.	-28.8%
Cc1onc(-c2c(F)cccc2Cl)c1C(=O)N1CCCC1	.	4.0%	4.4%	-5.6%
COc1ccccc1OCC(=O)NCCSCc1ccccc1Cl	-10.6%	?	-7.8%	26.7µM*
COc1ccc(Cl)cc1NC(=O)c1cc(=O)n2c(nc3ccccc32)s1	.	.	-38.5%	.
CCC(C)(C)C1CCc2c(sc(NC(=O)c3ccccc3C(=O)O)c2C#N)C1 (stereo not given)	0.9%	-25.1%	-53.9%	26.7µM*
O=C(CSc1nc2c(cnn2-c2ccccc2)c(=O)[nH]1)N1CCOCC1	-11.3%	-2.5%	-30.7%	13.4µM*
COc1ccccc1NC(=O)CCCCC(=O)Nc1ccccc1OC	11.8%	-12.6%	-15.2%	-8.7%
O=C(NC(=S)Nc1ccccc1)c1cccs1	44.7µM*	10.9%	?	-4.4%
Cc1ccc(C(=O)N2CC=C(c3ccccc3)CC2)s1	.	-15.1%	-15.6%	-14.3%
CCOCCCNC(=S)NCCCNc1nc2c(C)cc(C)cc2cc1C#N	?	?	?	23.8µM*
CO/N=C(/C(=O)N[C@@H]1C(=O)N2C(C(=O)O)=C(CSc3nc(C)c(CC(=O)O)s3)CS[C@H]12)c1csc(N)n1	?	35.5µM*	.	.
CNC(=O)[C@@H](c1ccc(Cl)cc1)N1CCC[C@H]1C(=O)N1CCCC1	.	.	1.6%[176 µM]	.
CSc1ncc(Cl)c(C(=O)Nc2cccc(C)c2)n1	-7.2%	7.4%	-18.6%	-6.9%
SMILES	Sfp PPTase inh	VDR inh	ALOX12 inh	PLK1 PBD block
COc1ccc(-c2cn3c(n2)CO[C@@H](CNCc2ccc(Cl)cc2)C3)cc1	.	.	8.91µM*	.
Cc1ccc(-c2ccnc(=S)[nH]2)cc1C	.	.	2.51µM*	.
CCN1CCN(c2nc3ccccc3nc2NS(=O)(=O)c2cc(Cl)ccc2Cl)CC1	.	.	25.1µM*	.
Cc1ccc(-c2cc(C(=O)N3CCN(C(=O)C4CC4)CC3)c3ccccc3n2)o1	.	.	22.4µM*	.
Cc1nsc(N)c1C(=O)OCc1csc(-c2ccccc2)n1	.	.	25.1µM*	.
CCOC(=O)N1CCN(C(=O)c2ccc(CS(=O)(=O)c3ccc(OC)cc3)o2)CC1	5.7%	?	15.4%	26.7µM*
CSc1oc(-c2ccco2)nc1S(=O)(=O)c1ccccc1	-6.9%	-1.3%	35.5µM*	-24.8%
O=C(CCCOc1ccc(Cl)cc1Cl)N1CCc2ccccc2C1	17.8µM*	2.9%	-27.3%	-5.5%
COc1cc(/C=N/N2CCN(C3c4ccccc4-c4ccccc43)CC2)cc(OC)c1O	39.8µM*	-8.0%	?	3.6%
CC(=O)O[C@@H]1C[C@H]2C(C)(C)C(=O)C=C[C@]2(C)[C@H]2CC[C@@]3(C)[C@H](c4ccoc4)OC(=O)[C@H]4O[C@]43[C@@]21C	-6.5%	-26.5%	8.2%	-12.0%
O=C(NCCN1CCC(n2c(=O)[nH]c3ccccc32)CC1)c1ccc(F)cc1Cl	.	.	1.12µM*	-8.8%
Cc1ccc(OCC(=O)N/N=C/C=C/c2ccco2)cc1	35.5µM*	?	?	?
O=C1c2cc(Br)ccc2N(Cc2ccc(Br)cc2)S(=O)(=O)C1c1cc(Cl)c(Cl)cc1[N+](=O)[O-] (stereo not given)	.	-27.3%	.	21.2µM*
Cn1c(Cl)nc2c1c(=O)n(Cc1cccc(Br)c1)c(=O)n2C	-11.1%	5.7%	-15.4%	-5.1%
COc1ccc(C(=O)c2ccccc2C(=O)c2ccccc2)cc1	.	-8.6%	-0.4%	4.2%
CCN(CC)c1ccc(-c2sc(Nc3ccccc3)n[n+]2-c2ccc(F)cc2)cc1	56.2µM*	-16.1%	?	31.7%
O=C(c1ccc(Cl)cc1Cl)n1nnc2ccccc21	-18.1%	3.55µM*	.	.
N#Cc1cccc(C(=O)N2CCC(Cc3nc(-c4cccnc4)n[nH]3)C2)c1 (stereo not given)	.	.	11.3%	.
CCOc1ccc(N2C(=O)CC(Sc3ccccc3C(=O)O)C2=O)c([N+](=O)[O-])c1 (stereo not given)	12.6µM*	-23.7%	?	26.7µM*
O=C(Nc1ccc2oc(-c3cccc4c(Br)cccc34)nc2c1)c1ccc(Br)cc1	.	-9.1%	-15.7%	.
O=C(OCc1ccccc1)c1cn(-c2ccccc2)nc1-c1ccncc1	89.1µM*	4.1%	0.0%	-4.0%
O=c1oc(-c2ccccc2)cc2ccccc12	.	.	13.6%	.
O=C(Cn1c2ccccc2c(=O)c2ccccc21)N/N=C/c1ccc(N2CCCC2)c([N+](=O)[O-])c1	-10.9%	0.4%	-23.3%	-5.1%
CN(C)c1ccc(-c2nccc(NCc3ccccc3)n2)cc1	-13.8%	1.7%	?	.
CC(C)c1nc2ccccc2c2nnc(SCC(=O)NCc3ccco3)n12	-1.5%	-18.5%	-15.6%	29.9µM*
Cc1cccc(CNc2ccnc(-c3ccc(N(C)C)cc3)n2)c1	39.8µM*	?	-30.4%	.
Cc1cccc(CN2CCN(C(C)C(=O)NC(C)c3ccccc3)CC2)c1 (stereo not given)	63.1µM*	36.4%	?	4.9%
COc1ccc(Cn2c(CO)cnc2SCc2ccc(F)cc2)cc1	.	9.0%	-25.1%	.
CC1(C)CC(=O)c2cc(N=C/C(C(=O)c3ccccc3)=C(\O)c3ccccc3)c(=O)oc2C1	-6.8%	-20.8%	-3.6%	23.8µM*

Source: PubChem BioAssay (National Center for Advancing Translational Sciences (NCATS))
